Laboratory results published in PubChem BioAssay (NCATS).
Inconclusive results are not listed. Where a call stands in place of a potency, no number is given. Activity calls are given as the source filed them. Calls follow the shape of the dose curve; as a rule, active = well fitted curve in the direction sought with a large enough effect; inconclusive = small, poorly fitted or top-dose-only effect, or another doubt; inactive = no such curve, though single readings can be large; an effect the other way counts as inactive or inconclusive.

Columns and labels:
[1] = NCATS anti-infectives library activity on HEK293 viability as a counter-qHTS vs the C. elegans viability qHTS (AID 1745854);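 also: HEK293 cells exposed to compounds for 24 hr before the viability read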
Outline: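 Cytotoxicity in human HEK293 cells is measured by ATP-dependent CellTiter-Glo luminescence following a 24 hr incubation with titrated library compounds at 37C. Top final concentration is 41.7 uM.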

[2] = target: Metallo-beta-lactamase type 2 (Klebsiella pneumoniae) (UniProt C7C422); experiment: qHTS to identify inhibitors of the New Delhi Metallo-beta-lactamase (NDM): assay validation screen against the NCATS LOPAC Collection (AID 1794843);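 also: nitrocefin turnover by NDM-1 measured as 485 nm absorbance at plateau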
Metallo-beta-lactamase type 2 (Klebsiella pneumoniae), sequence (C7C422 whole entry, looked up): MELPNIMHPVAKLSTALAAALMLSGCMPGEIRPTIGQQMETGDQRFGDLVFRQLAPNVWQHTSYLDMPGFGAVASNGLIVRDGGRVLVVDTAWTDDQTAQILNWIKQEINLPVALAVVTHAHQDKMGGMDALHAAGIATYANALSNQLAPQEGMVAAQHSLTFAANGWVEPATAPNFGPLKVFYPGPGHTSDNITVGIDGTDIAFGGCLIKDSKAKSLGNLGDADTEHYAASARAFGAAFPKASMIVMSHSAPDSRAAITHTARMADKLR
Outline: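 NDM-1 at 2 nM final in 50 mM HEPES pH 7.0 with 1 uM ZnSO4 and 0.01% Tween20 was preincubated with library compounds in DMSO. Nitrocefin (50 uM stock) was then added, and absorbance at 485 nm was read at the kinetic plateau.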

[3] = target: Glutathione peroxidase 1 (Homo sapiens) (UniProt P07203); experiment: Primary qHTS Assay for Inhibitors of Recombinant Selenoprotein Glutathione Peroxidase 1 (GPX1) (AID 1845191); also: nearly all actives have a fitted effect of over 65% in size; also: potency is read from the fitted curve at half-maximal effect
Glutathione peroxidase 1 (Homo sapiens), sequence (P07203 whole entry, looked up): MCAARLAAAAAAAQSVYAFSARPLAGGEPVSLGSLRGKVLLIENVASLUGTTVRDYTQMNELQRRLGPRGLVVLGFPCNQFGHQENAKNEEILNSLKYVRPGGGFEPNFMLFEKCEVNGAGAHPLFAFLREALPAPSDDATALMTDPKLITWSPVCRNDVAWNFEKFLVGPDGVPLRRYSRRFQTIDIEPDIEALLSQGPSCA
Outline: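 10 nM GPX1 + cpd, 30 min RT; start w/ 1 mM GSH, 0.5 mM cumene hydroperoxide, 0.5 mM NADPH, 100 nM GR, 0.01% BSA; buffer 50 mM Tris-HCl pH 7.5, 2 mM EDTA, 150 mM NaCl; Fl 340/450, 0 & 15 min.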

[4] = target: Phospholipid hydroperoxide glutathione peroxidase GPX4 (Homo sapiens) (UniProt P36969); experiment: Primary qHTS Assay for Inhibitors of Recombinant Selenoprotein Glutathione Peroxidase 4 (GPX4) (AID 1845192); details: outcome: dose series up to 50 µM unless noted; also: nearly all actives have a fitted effect of over 65% in size
Phospholipid hydroperoxide glutathione peroxidase GPX4 (Homo sapiens), sequence (P36969 whole entry, looked up): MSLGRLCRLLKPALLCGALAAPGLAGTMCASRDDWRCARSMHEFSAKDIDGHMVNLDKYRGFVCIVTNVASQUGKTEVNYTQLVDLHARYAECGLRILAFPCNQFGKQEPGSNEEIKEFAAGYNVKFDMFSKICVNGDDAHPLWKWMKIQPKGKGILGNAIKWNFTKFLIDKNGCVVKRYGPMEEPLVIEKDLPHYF
Outline: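 NADPH consumption, followed by fluorescence at 340/450 nm between 0 and 15 min, reports GPX4 activity via coupled glutathione reductase (100 nM). Enzyme 200 nM was pre-exposed to compound 30 min; 0.5 mM cumene hydroperoxide and 1 mM GSH served as substrates.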

[5] = target: Catechol O-methyltransferase (Homo sapiens) (UniProt P21964); experiment: Confirmatory Screen for Target Class Profiling of Small Molecule Inhibitors of Methyltransferases (AID 1745852); details: MTase-Glo luminescence, SAH detection, recombinant enzyme; measured here: COMT max response; stronger effect = lower value
Catechol O-methyltransferase (Homo sapiens), sequence (P21964 whole entry, looked up): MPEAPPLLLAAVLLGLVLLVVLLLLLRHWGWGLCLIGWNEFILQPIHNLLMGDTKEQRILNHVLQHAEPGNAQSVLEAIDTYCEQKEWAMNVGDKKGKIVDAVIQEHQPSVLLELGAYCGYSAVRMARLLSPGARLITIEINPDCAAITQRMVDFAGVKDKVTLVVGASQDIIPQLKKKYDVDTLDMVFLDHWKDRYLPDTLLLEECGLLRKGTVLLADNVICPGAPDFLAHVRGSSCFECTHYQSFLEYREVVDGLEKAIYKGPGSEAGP

[6] = target: Guanidinoacetate N-methyltransferase (Homo sapiens) (UniProt Q14353); experiment: as above; details: MTase-Glo luminescence, SAH detection, recombinant enzyme; at 57.3 µM (top of the series)
[7] = target: Nicotinamide N-methyltransferase (Homo sapiens) (UniProt P40261); experiment: as above; details: MTase-Glo luminescence, SAH detection, recombinant enzyme; measured here: NNMT max response; stronger effect = lower value
Nicotinamide N-methyltransferase (Homo sapiens), sequence (P40261 whole entry, looked up): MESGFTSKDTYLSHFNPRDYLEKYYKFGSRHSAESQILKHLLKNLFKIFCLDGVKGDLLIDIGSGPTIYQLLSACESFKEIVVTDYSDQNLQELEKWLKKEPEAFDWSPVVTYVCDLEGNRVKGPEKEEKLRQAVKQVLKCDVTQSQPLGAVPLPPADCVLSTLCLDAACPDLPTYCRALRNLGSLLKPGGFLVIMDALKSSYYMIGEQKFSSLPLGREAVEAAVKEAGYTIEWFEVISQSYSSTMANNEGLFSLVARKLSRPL

[8] = target: Phenylethanolamine N-methyltransferase (Homo sapiens) (UniProt P11086); experiment: as above; details: MTase-Glo luminescence, SAH detection, recombinant enzyme; measured here: PNMT max response; stronger effect = lower value
Phenylethanolamine N-methyltransferase (Homo sapiens), sequence (P11086 whole entry, looked up): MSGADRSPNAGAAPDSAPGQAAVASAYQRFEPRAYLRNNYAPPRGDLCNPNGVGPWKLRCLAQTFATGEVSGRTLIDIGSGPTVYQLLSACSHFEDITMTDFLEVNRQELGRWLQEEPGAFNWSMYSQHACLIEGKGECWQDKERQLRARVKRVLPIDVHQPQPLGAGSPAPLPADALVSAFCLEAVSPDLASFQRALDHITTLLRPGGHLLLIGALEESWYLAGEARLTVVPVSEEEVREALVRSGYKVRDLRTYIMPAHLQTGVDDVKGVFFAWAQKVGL

[9] = target: Luciferin 4-monooxygenase (Photinus pyralis) (UniProt P08659); experiment: Primary firefly luciferase (FLuc) qHTS assay for identification of artifact compounds. (AID 1845220); also: nearly all actives have a fitted effect of over 60% in size
Outline: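 Cell-free, 1536-well qHTS. Buffer pH 7.6 with 0.01% Tween-20 and 0.05% BSA; 10 uM D-luciferin, 10 uM ATP; 10 nM P. pyralis luciferase; luminescence after 5 min.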

COc1cc(Cc2cnc(N)nc2N)cc(OC)c1OC
outcome [1]: inactive
Potency [2]: inactive
Potency [3]: inactive
outcome [4]: inactive

CN(C)[C@@H]1C(=O)C(C(N)=O)=C(O)[C@@]2(O)C(=O)C3=C(O)c4c(O)ccc(Cl)c4[C@@H](O)[C@H]3C[C@@H]12
activity [5]: -43.5%
activity change, negative = inhibition [6]: 8.05%
activity [7]: -3.56%
activity [8]: 2.12%
Potency [2]: inactive
Potency [3]: inactive
outcome [4]: inactive

CCCCNc1ccc(C(=O)OCCN(C)C)cc1
Potency [2]: inactive
Potency [3]: inactive
outcome [4]: inactive

CN/C(=C\[N+](=O)[O-])NCCSCc1ccc(CN(C)C)o1
Potency [2]: inactive
Potency [3]: inactive
outcome [4]: inactive

CCN1CCc2nc(N)oc2CC1
Potency [2]: inactive
Potency [3]: inactive
outcome [4]: inactive

C[N+](C)(C)CCOC(=O)CCC(=O)OCC[N+](C)(C)C
Potency [2]: inactive
Potency [3]: inactive
outcome [4]: inactive

CC(C(=O)O)c1ccc(CC2CCCC2=O)cc1 (configuration not stated)
Potency [2]: inactive
Potency [3]: inactive
outcome [4]: inactive

Cc1nc2c([nH]1)c(=O)n(C)c(=O)n2Cc1ccco1
Potency [2]: inactive
Potency [3]: inactive
outcome [4]: inactive

CC(N=C(NC#N)Nc1ccncc1)C(C)(C)C (configuration not stated)
Potency [2]: inactive
Potency [3]: inactive
outcome [4]: inactive

CCCCNC(=O)NS(=O)(=O)c1ccc(C)cc1
Potency [2]: inactive
Potency [3]: inactive
outcome [4]: inactive

Cc1ccc(=O)n(-c2ccccc2)c1
Potency [2]: inactive
Potency [3]: inactive
outcome [4]: inactive

FC(F)(F)c1ccccc1-n1ccnc1
Potency [2]: inactive
Potency [3]: inactive
outcome [4]: inactive

CCCNC(C)C(=O)Nc1ccccc1C (configuration not stated)
Potency [2]: inactive
Potency [3]: inactive
outcome [4]: inactive

CCN(CC)CCCN(c1ccccc1)C1Cc2ccccc2C1
Potency [2]: inactive
Potency [3]: inactive
outcome [4]: inactive

CC(=O)OCC1=C(C(=O)O)N2C(=O)[C@@H](NC(=O)Cc3cccs3)[C@H]2SC1
Potency [2]: inactive
Potency [3]: 10.1 µM (active)
outcome [4]: inactive

C[C@]12C=CC(=O)C=C1CC[C@H]1[C@@H]3C[C@@H](O)[C@](O)(C(=O)CO)[C@@]3(C)C[C@H](O)[C@@]12F
Potency [2]: inactive
Potency [3]: inactive
outcome [4]: inactive

CCNC(=O)N1CCN(CCCC(c2ccc(F)cc2)c2ccc(F)cc2)CC1
Potency [2]: inactive
Potency [3]: inactive
outcome [4]: inactive

C[N+](C)(C)CCOC(N)=O
Potency [2]: inactive
Potency [3]: inactive
outcome [4]: inactive

CN(C)C(=O)Oc1ccc[n+](C)c1
Potency [2]: inactive
Potency [3]: inactive
outcome [4]: inactive

Cc1cccc(C)c1NC(=O)C(C)N (configuration not stated)
Potency [2]: inactive
Potency [3]: inactive
outcome [4]: inactive

CN(C)C/C=C(/c1ccc(Br)cc1)c1cccnc1
Potency [2]: inactive
Potency [3]: inactive
outcome [4]: inactive

CCN(CC)CC(=O)Nc1c(C)cccc1C
Potency [2]: inactive
Potency [3]: inactive
outcome [4]: inactive

CCCCCCCC/C=C\CCCCCCCC(=O)NCc1ccc(O)c(OC)c1
Potency [2]: inactive
Potency [3]: inactive
outcome [4]: inactive

CNCCC(Oc1ccccc1OC)c1ccccc1 (configuration not stated)
Potency [2]: inactive
Potency [3]: inactive
outcome [4]: inactive

CCN(Cc1ccncc1)C(=O)C(CO)c1ccccc1 (configuration not stated)
Potency [2]: inactive
Potency [3]: inactive
outcome [4]: inactive

C(=C\c1ccccc1)/CN1CCN(C(c2ccccc2)c2ccccc2)CC1
Potency [2]: inactive
Potency [3]: inactive
outcome [4]: inactive

CN=C(NC#N)NCCSCc1nc[nH]c1C
Potency [2]: inactive
Potency [3]: inactive
outcome [4]: inactive

CC(C)NCC(O)c1cc(O)cc(O)c1 (configuration not stated)
Potency [2]: inactive
Potency [3]: inactive
outcome [4]: inactive

CN(C)CC/C=C1\c2ccccc2COc2ccccc21
Potency [2]: inactive
Potency [3]: inactive
outcome [4]: inactive

Cc1ccc(S(=O)(=O)NC(=O)NN2CCCCCC2)cc1
Potency [2]: inactive
Potency [3]: inactive
outcome [4]: inactive

COc1ccc(CN(CCN(C)C)c2ccccn2)cc1
Potency [2]: inactive
Potency [3]: inactive
outcome [4]: inactive

NC(Cc1ccc(Cl)cc1)C(=O)O (configuration not stated)
Potency [2]: inactive
Potency [3]: inactive
outcome [4]: inactive

NS(=O)(=O)c1cc2c(cc1Cl)NC(C1CC3C=CC1C3)NS2(=O)=O (configuration not stated)
Potency [2]: inactive
Potency [3]: inactive
outcome [4]: inactive

N[C@@H](COP(=O)(O)O)C(=O)O
Potency [2]: inactive
Potency [3]: inactive
outcome [4]: inactive

CC(=O)[C@@]1(O)CC[C@H]2[C@@H]3CCC4=CC(=O)CC[C@]4(C)[C@H]3CC[C@@]21C
Potency [2]: inactive
Potency [3]: inactive
outcome [4]: inactive

CCCCNc1c(C(=O)OCC)c(C)nc2c1cnn2CC
Potency [2]: inactive
Potency [3]: inactive
outcome [4]: inactive

Cc1cc(C)c(/C=C2\C(=O)Nc3ccccc32)[nH]1
Potency [2]: inactive
Potency [3]: inactive
outcome [4]: inactive

O=c1[nH]c(=O)n([C@H]2C[C@H](O)[C@@H](CO)O2)cc1Br
Potency [2]: inactive
Potency [3]: inactive
outcome [4]: inactive

COC(=O)[C@H]1[C@H]2C[C@@H]3c4[nH]c5cc(OC)ccc5c4CCN3C[C@H]2C[C@@H](OC(=O)c2cc(OC)c(OC)c(OC)c2)[C@@H]1OC
outcome [9]: inactive

CCCN(CCC)C(=O)C(CCC(=O)O)NC(=O)c1ccccc1 (configuration not stated)
Potency [3]: inactive
outcome [4]: inactive

c1ccc2c(c1)CCCC2C1=NCCN1 (configuration not stated)
Potency [3]: inactive
outcome [4]: inactive

CCN(CC)CCNC(=O)c1cc(S(C)(=O)=O)ccc1OC
Potency [3]: inactive
outcome [4]: inactive

COc1ccc([C@@H]2Sc3ccccc3N(CCN(C)C)C(=O)[C@@H]2OC(C)=O)cc1
Potency [3]: inactive
outcome [4]: inactive

CCCOc1ccccc1-c1nc2n[nH]nc2c(=O)[nH]1
Potency [3]: inactive
outcome [4]: inactive

OC(CCN1CCCCC1)(c1ccccc1)C1CCCCC1 (configuration not stated)
Potency [3]: inactive
outcome [4]: inactive

CC(C)(Oc1ccc(CCNC(=O)c2ccc(Cl)cc2)cc1)C(=O)O
Potency [3]: inactive
outcome [4]: inactive

CCCC(C(=O)OCCN(CC)CC)(c1ccccc1)c1ccccc1
Potency [3]: inactive
outcome [4]: inactive

CC(C)[N+](C)(CCOC(=O)C1c2ccccc2Oc2ccccc21)C(C)C
Potency [3]: inactive
outcome [4]: inactive

CCOC(=O)C1=C(C)NC(C)=C(C(=O)OC)C1c1cccc(Cl)c1Cl (configuration not stated)
Potency [3]: inactive
outcome [4]: inactive

CCOC(=O)C1=C(C)NC(C)=C(C(=O)OC)C1c1cccc([N+](=O)[O-])c1 (configuration not stated)
Potency [3]: inactive
outcome [4]: inactive
